From PubChem BioAssay AID1347426 (Functional Genomics Laboratory (NCATS/FGL), 2020) come the findings set out here.

Hit rate of the full screen: of about 31,000 sequences, about 1,400 (4.5%) were called active. Many of the other results were omitted from the sample, so actives are more common in it than they were. Values without a mark were called inactive.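 Rule for the calls: active = median seed-adjusted z-score above 1 or below -1; inactive = the rest.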

This assay can be described thus: Novel Modifiers of Survival Motor Neuron (SMN) Protein: Gene Identification via Genome-wide siRNA Screen.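 Note: luminescence tracks full-length SMN protein made from the SMN2 reporter.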 As to conditions: HEK293T SMN2-luciferase reporter, siRNA knockdown, 72 h; actives lie on both sides. The source says:
Spinal muscular atrophy (SMA) is the most common neuromuscular autosomal recessive disorder and one of the leading genetic causes of infant death. SMA results from mutations inducing loss of function or deletion in the survival of motor neuron-1 gene (SMN1), leading to deficiency of the survival motor neuron (SMN) protein. Although a second nearly identical gene, SMN2, is retained in humans, its expression primarily produces an aberrantly spliced isoform that is largely unstable and quickly degraded. We performed a genome-wide RNAi screen using a cell-based reporter assay to identify genes and pathways that modulate SMN protein stability. The screen identified over 200 genes that led to the greatest increase or decrease in luciferase expression.
Using HEK293T cells stably expressing a luciferase reporter that combines the promoter and splicing based cassettes in tandem with the major portion of the native SMN2 cDNA with luciferase, we performed a genome-wide RNAi screen to identify modulators of SMN protein levels. Luciferase is expressed when full-length SMN protein is generated with luminescence signal proportional to SMN protein levels. Our luciferase-based reporter assay was used to screen Ambion Silencer Select Human Druggable Genome siRNA library (10418 genes, 3 unique siRNAs per gene) using lipid-based reverse transfection.
Briefly, 1 pmol of each siRNA was spotted to a well of a 384-well plate (Corning, Corning, NY) and 20 microL of serum-free DMEM containing […] of Lipofectamine RNAiMax (Life Technologies, Carlsbad, CA) was then added to each well. Transfected cells were maintained at 37 degrees C in 5% CO2 for 72 hours, 20 microL of ONE-Glo Reagent (Promega) was added to wells for luciferase quantification. Raw luminescence reads were normalized to Ambion(R) Silencer(R) Negative Control #2 siRNA, then log10 transformed. A robust statistical measure of median absolute deviation (MAD) to standardize siRNA activities from each screen. Common Seed Analysis was used to help prioritize clean hits as opposed to those appearing to arise from seed based off-target effects. Candidate modulators were defined as the genes having a MAD score greater than 1.0 or less than -1.0.
Background: A reporter such as luciferase makes a cellular process visible.
As for UGAGCGAGUUGAUUUCACATT against ATF5, the median seed-adjusted z-score was 0.233.
The same measure for CUACCGCAUCAGUAACAGATT against DDX21: -0.251; for GGAUUCUCAGUUACACUUATT against SLC25A3: -0.495.
Next, GUUCCGUACAGAUAAAGGATT against SAE1: 0.831.
Regarding UGGUGAAAAUUACAUCUGATT against CIP29, the median seed-adjusted z-score was -1.18 (active).
For the sequence GGUCUGUUCUGCAAGCACATT against PARVG, the median seed-adjusted z-score was 0.321.
Regarding GGGUCUUACGAAUGCGGAATT against ZNF618, the median seed-adjusted z-score was 0.311.
Take GCCUCUUGCUAGGCAUAGCTT against CLDN15: the median seed-adjusted z-score is 0.973.
Next, GGACGGCUUUCUGCAAAGATT against GLRA2: -0.927; CUGCAGUUCUUAAUACGAATT against PSMD1: -1.61 (active).
Next, CUAACGAAGAUUCACCCAATT against ASPN: -0.0432; AUACAUCAAAGAUUAGUAATT against NTS: 0.518; GCAAGGAGUAUAACAUGUATT against SKAP1: -0.00637.
The same measure for CUAUGCCCGUGGUCACUAUTT against TUBA4A: -0.594; for GAAUUGCUGAUAAACCUAUTT against SMNDC1: -1.54 (active).
GGUCCGCUACUACCACCAATT against FUT4: the median seed-adjusted z-score was -0.24.
Consider GAGCUGGGAUGAUAAAGAUTT against AGPAT2, for which the median seed-adjusted z-score was 0.38.
The same measure for GGGAAAAAGUUCUUGCGUATT against USP12: 0.121.
Consider GAAUAUGAGUACCUAGAUUTT against SELPLG, for which the median seed-adjusted z-score is 0.0378.
Take GCAUAGCCCUCAACAAGAATT against IRF6: the median seed-adjusted z-score was -1.79 (active).
Turning to GGAUCGGUAUGUAGCAAUATT against HTR2C, the median seed-adjusted z-score is -0.115.
For the sequence GCAUCACCAUUGCUUGGAATT against STAT5B, the median seed-adjusted z-score is 0.
For AGUUAGAGGUAGCAUUAUATT against FZD5, the median seed-adjusted z-score is -0.129.
As for GCAAGUCCCUGUACUAUUATT against ANXA2, the median seed-adjusted z-score is 0.499.
The same measure for UCGUGUUCCUAGUCAUCUATT against TCIRG1: 0.123; for GGAGCUCACUGACGAGAAUTT against POLR2C: -2.95 (active); for GAUCAUGCGUAACUACAGUTT against JUP: 0.15.
For the sequence CCCUGUCAUCUAUGCUCUATT against CNR2, the median seed-adjusted z-score is 0.33.
The same measure for CAGUCUUGAUUCCACUGAATT against PCDHA3: 0.311; for GGCUUAAUGUGGUGAUGUUTT against COL7A1: 1.08 (active); for GAAUGGAUUCUGACCUUAUTT against MTO1: -0.0252.
Next, GCCUUUAUGUGGACAUUAATT against SLCO2B1: 0.289; ACAUGGACGUGAAAGGGAATT against WFIKKN2: -0.353.
Next, GAAAGGCAGUUUUCGUAAATT against NXF3: 0.672; GGACAUCGCUAAACAGUUATT against TBC1D1: -0.359.
In the case of GGUGAAGGUAGAUCAAAGATT against EIF2AK2, the median seed-adjusted z-score is 0.419.
The same measure for GGUCUGGAGAAGGUGCAUATT against ANGPTL4: 1.37 (active).
Next, GGGAGUGACAUAUCCAAGATT against CCL26: -0.01.
As to AAUCGCUCAUGGUUUUUAATT against LRFN3, the median seed-adjusted z-score is 0.483.
Next, GAUGUUCCCUAUAUGCAAATT against CLDN10: 0.0399; AGAAAUGUCUUGUAGUGAATT against SYT14L: 0.2; GAAUUUUGUGGUUACACUATT against POLR1D: -0.0409.
As for GAACUGACAUGGGAAGAUUTT against DUOX1, the median seed-adjusted z-score was -1.09 (active).
As to GCUCCAGUCUUUUCGCAAATT against DSG4, the median seed-adjusted z-score was -0.0211.
Next, CAAGGACACUUCAUCGUGATT against AVPR2: -0.262.
Next, CGAUCAAUCCAACCGCACATT against MEIS3: 0.207.
As to UGUGGAGAAUGACUACAUATT against SPRY4, the median seed-adjusted z-score was -1.23 (active).
Take GAUGUAACAUUGACAUUGATT against NOTCH2: the median seed-adjusted z-score was 0.000598.
Next, GGGUAUUCUGGGCAUGAAATT against NANS: -1.54 (active); GCAUUUCCCAAGACGUGGATT against ZFYVE28: 0.0678; GACUCAUCGUGAUGAGAUUTT against SLC7A9: 0.194.
For GGCUUCUUCUCGUGCAUCATT against KCNK3, the median seed-adjusted z-score is 0.
As to CCUUGGAGGAGAUCGCUGATT against TEKT2, the median seed-adjusted z-score was -0.349.
In the case of ACAAUUAUUGGAAAGAGAATT against SPRYD5, the median seed-adjusted z-score was 0.151.
Next, CGAGUUUGCUUGGUCAGAATT against SF3B1: -3.65 (active); GACCAGAUCUUUAAUCUCATT against RGS10: 0.304; GGUCAACUCUCUACUGAUATT against ARHGAP29: -0.0483.
Take CAGUGUUAGUGGAUUCAGATT against TMEM87B: the median seed-adjusted z-score is -0.51.
Next, CAACAACUAUGACCCAGGATT against CHRNE: 0.349.
Turning to GGAUUGCCCAGGGUUCCUATT against DGKQ, the median seed-adjusted z-score was -0.0985.
In the case of GAAUCCACCUUCGACCUGATT against HMX1, the median seed-adjusted z-score is 1.3 (active).
In the case of GGCAUUCGCUUGAACAGCATT against DRG1, the median seed-adjusted z-score is 0.336.
Consider GCAUUUUGCAUAUCCACCATT against TRMT12, for which the median seed-adjusted z-score is 0.352.
Next, GGAAGAUUAUUACAGUCGATT against RERE: 0.129; GCAGCUCAACGGCAAAGAATT against RBM14: -0.0317.
Next, GCAGAGUGCUUCCCAGUGATT against JRK: -0.624; “GAGGCUCAAUGUUACACCATT against ACAT1”: -0.848; AAGACAAGCUAAAAAUGAUTT against YWHAE: 1.38 (active).
Next, CGGUGACCAUAGUACAACATT against FOXK2: -0.348.
